We go through eight molecules from PubChem BioAssay (NCI).

Among the test systems are DU-145 prostate; K-562 leukemia; MALME-3M melanoma; MDA-MB-231 breast; RXF 393 renal; SF-268 CNS; SF-295 CNS; SF-539 CNS; UACC-257 melanoma; M14 melanoma; HCT-15 colon; HT29 colon; SNB-75 CNS; U251 CNS; PC-3 prostate; SK-MEL-5 melanoma; UACC-62 melanoma; LOX IMVI melanoma; SK-MEL-28 melanoma; SNB-19 CNS.
Holding throughout (experiment): NCI-60 one-dose screen, 48 h (100 = growth as untreated, 0 = no growth, -100 = all killed)
Conditions in all cases: 10 µM unless noted

This is part of a sample that, as a whole, favours compounds with a hit. Of some 83,000 tested, about 20% had one in any assay.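 Interpretation: 100, growth as untreated; towards 0, rising growth inhibition; 0, no net growth; 0 to -100, cell death. Compounds scoring below 10 were considered active.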 Unmarked numbers belong to inactive results. The source made the active and inactive calls.

For the molecule `Cc1ccc(CSC2=C(Cl)CN(c3ccc(Cl)cc3)C2=O)cc1`, the growth with DU-145 prostate was 108%; in the assay on K-562 leukemia, 100%; in the assay on MALME-3M melanoma, 96.9%; with MDA-MB-231 breast it was 107%; in the assay with RXF 393 renal it was 111%; with SF-268 CNS it was 108%. Also, the growth was 101% in the assay on SF-295 CNS; 103% in the assay with SF-539 CNS; 107% with UACC-257 melanoma; 107% in the assay with M14 melanoma; 99.2% in the assay on HCT-15 colon; 116% in the assay on HT29 colon. Also, the growth in the assay with SNB-75 CNS is 103%; in the assay on U251 CNS, 101%; with PC-3 prostate it was 107%; in the assay on SK-MEL-5 melanoma, 99.8%; in the assay with UACC-62 melanoma it was 94.7%; with LOX IMVI melanoma, 33.9%. Moreover, the growth in the assay with SK-MEL-28 melanoma was 104%.

In the case of `CNCCN(C)c1ccc(Nc2cc(NC3CC3)n3ncc(C#N)c3n2)cc1NC(C)=O`, the growth was 17.5% in the assay with DU-145 prostate; 10.7% in the assay with K-562 leukemia; -5.08% (active) with MALME-3M melanoma; -6.44% (active) with MDA-MB-231 breast; -24.5% (active) in the assay with RXF 393 renal; 7.24% (active) with SF-268 CNS. For the same molecule, the growth in the assay on SF-295 CNS is 12%; in the assay on SF-539 CNS it was 6.65% (active); with UACC-257 melanoma, 8.4% (active); with M14 melanoma, -20.6% (active); with HCT-15 colon, 9.77% (active); with HT29 colon, 16.4%. In addition, the growth is -24.3% (active) in the assay with SNB-75 CNS; 5.12% (active) in the assay with U251 CNS; 10.7% with PC-3 prostate; -1.54% (active) in the assay on SK-MEL-5 melanoma; -24.9% (active) with UACC-62 melanoma; 13% in the assay with SK-MEL-28 melanoma.

For the molecule `O=C(/C=C/Nc1ccc(S(=O)(=O)Nc2ncccn2)cc1)c1ccc(N=Cc2c(O)[nH]c3ccccc23)cc1`, the growth in the assay with DU-145 prostate was 116%; in the assay on K-562 leukemia, 97.1%; in the assay on MALME-3M melanoma, 127%; with MDA-MB-231 breast it was 99.9%; in the assay with RXF 393 renal it was 113%; with SF-268 CNS, 112%. For the same molecule, the growth in the assay on SF-295 CNS is 105%; with SF-539 CNS, 102%; in the assay with UACC-257 melanoma, 101%; in the assay with M14 melanoma it was 109%; in the assay on HCT-15 colon, 104%; with HT29 colon it was 106%. The growth with SNB-75 CNS was 102%; with U251 CNS, 103%; with PC-3 prostate, 101%; in the assay with SK-MEL-5 melanoma it was 98.1%; in the assay on UACC-62 melanoma it was 108%; in the assay with LOX IMVI melanoma, 102%. Besides, in the assay on SK-MEL-28 melanoma, the growth was 118%.

Take `Cc1csc(/N=C(N)/N=C(\N)c2cccc(Br)c2)n1`: the growth with DU-145 prostate is 105%; in the assay with K-562 leukemia, 57%; in the assay on MALME-3M melanoma it was 97.7%; with MDA-MB-231 breast, 96%; in the assay with RXF 393 renal it was 94.1%; in the assay with SF-268 CNS, 91.7%. Also, the growth is 94.1% in the assay with SF-295 CNS; 92.6% in the assay on SF-539 CNS; 102% in the assay on UACC-257 melanoma; 86.6% in the assay on M14 melanoma; 67% in the assay with HCT-15 colon; 97.4% in the assay on HT29 colon. For the same molecule, the growth with SNB-75 CNS was 72.8%; with U251 CNS, 91.5%; in the assay on PC-3 prostate it was 87.9%; in the assay on SK-MEL-5 melanoma it was 97.6%; in the assay on UACC-62 melanoma, 74.5%; in the assay with LOX IMVI melanoma it was 90.4%. Also, the growth with SK-MEL-28 melanoma is 92.1%.

Turning to `CCCCCCNC(=O)Oc1ccc(/C(=C(/C)c2ccc(OC)cc2)c2ccc(OCCN3CCCCCC3)cc2)cc1`, the growth in the assay with DU-145 prostate was 47.8%; with K-562 leukemia, 2.71% (active); with MALME-3M melanoma it was -34.9% (active); in the assay with MDA-MB-231 breast, 6.27% (active); in the assay on RXF 393 renal, -8.34% (active); in the assay on SF-268 CNS, 60.3%. For the same molecule, the growth in the assay with SF-295 CNS is -41.3% (active); in the assay on SF-539 CNS, -59% (active); in the assay with UACC-257 melanoma it was 9.09% (active); with M14 melanoma it was -63.5% (active); in the assay with HCT-15 colon, -39.1% (active); in the assay on HT29 colon, -34% (active). For the same molecule, the growth in the assay with SNB-75 CNS is 76.8%; in the assay with SNB-19 CNS it was 39.2%; in the assay with U251 CNS, 19.6%; in the assay with PC-3 prostate it was 24.5%; in the assay with SK-MEL-5 melanoma, 61.2%; in the assay with LOX IMVI melanoma it was -94.2% (active). For the same molecule, the growth with SK-MEL-28 melanoma was -36.1% (active).

For the molecule `Cc1csc(/N=C(N)/N=C(\N)c2cccnc2)n1`, the growth was 96.8% in the assay on DU-145 prostate; 42.4% in the assay on K-562 leukemia; 60.7% in the assay on MALME-3M melanoma; 86.9% in the assay with MDA-MB-231 breast; 89.7% in the assay on RXF 393 renal; 77.2% with SF-268 CNS. Also, the growth in the assay on SF-295 CNS is 48.4%; in the assay with SF-539 CNS it was 79.5%; with UACC-257 melanoma it was 95.5%; in the assay with M14 melanoma it was 51.6%; with HCT-15 colon, 42.7%; in the assay with HT29 colon, 59%. Besides, the growth is 41.7% in the assay with SNB-75 CNS; 76.5% with U251 CNS; 69.2% in the assay on PC-3 prostate; 80.3% in the assay on SK-MEL-5 melanoma; 40.2% in the assay with UACC-62 melanoma; 74.7% in the assay with LOX IMVI melanoma. Also, the growth in the assay on SK-MEL-28 melanoma was 65.3%.

Consider `CS(=O)(=O)c1ccc(/C(=N/N=C(N)N)c2ccc(Cl)cc2)cc1`, for which the growth with DU-145 prostate was 101%; with K-562 leukemia, 40.7%; in the assay on MALME-3M melanoma it was 81.6%; with MDA-MB-231 breast, 96.1%; in the assay with RXF 393 renal, 82.6%; in the assay on SF-268 CNS it was 80.7%. Moreover, the growth is 95.4% with SF-295 CNS; 91.8% in the assay on SF-539 CNS; 90.2% in the assay with UACC-257 melanoma; 72.8% with M14 melanoma; 81.6% in the assay with HCT-15 colon; 92.9% with HT29 colon. Moreover, the growth with SNB-75 CNS was 72.8%; in the assay on SNB-19 CNS, 90.3%; in the assay with U251 CNS it was 92.8%; in the assay on PC-3 prostate, 76.5%; with SK-MEL-5 melanoma, 92.2%; in the assay with LOX IMVI melanoma, 79.7%. The growth with SK-MEL-28 melanoma is 95.1%.

Regarding `CNC(=O)c1cc(-n2ccc3cc(NC(=O)Nc4ccc(N5CCN(C)CC5)c(C(F)(F)F)c4)ccc32)ccn1`, the growth in the assay with DU-145 prostate was 86.5%; with K-562 leukemia, -53.3% (active); with MALME-3M melanoma, 2.37% (active); with MDA-MB-231 breast it was 61.5%; in the assay with RXF 393 renal it was -27.7% (active); in the assay with SF-268 CNS, 83.4%. Further, the growth in the assay on SF-295 CNS was -47.2% (active); in the assay on SF-539 CNS, 1.48% (active); in the assay on UACC-257 melanoma it was 72.2%; with M14 melanoma, 59%; in the assay on HCT-15 colon it was 23.8%; with HT29 colon, 0.845% (active). For the same molecule, the growth is 56.3% with SNB-75 CNS; 46.6% in the assay with U251 CNS; 60.8% in the assay with PC-3 prostate; 79% with SK-MEL-5 melanoma; 98.7% in the assay on UACC-62 melanoma; -72.8% (active) in the assay on LOX IMVI melanoma. The growth in the assay with SK-MEL-28 melanoma is -85.6% (active).
